USP30 block = human USP30 deubiquitinase inhibition. purified USP30, Ub-rhodamine cleavage fluorescence. Q70CQ3. inhibition, % at 25 µM. hit rate 5.3% among 47,000
USP28 inh = inhibitors of human USP28 deubiquitinase | hit rate 3% among 47,000 | Q96RU2 | inhibition, % at 25 µM | purified USP28, Ub-rhodamine cleavage fluorescence, 30 min
USP17 inh = blocks human USP17 ubiquitin-rhodamine cleavage. A8MUK1. purified USP17, Ub-rhodamine cleavage fluorescence, 3 h. inhibition, % at 50 µM. hit rate 6.5% among 47,000
OTUD3 inh = blocks human OTUD3 ubiquitin-rhodamine cleavage. purified OTUD3, Ub-rhodamine fluorescence, 2 h. inhibition, % at 25 µM. hit rate 0.7% among 47,000. AID 1645858
* = called active by the depositor; . = not tested or not shown. Sampled rows, rich in hits. Any-hit rate of the full collection: about 11%. No stated cut-off is given here; in the data, active means inhibition above about 30%; inactive means the rest.

SMILES | USP30 block | USP28 inh | USP17 inh | OTUD3 inh
COc1ccc(Cn2nccc2NC(=O)COc2ccc(Br)cc2)cc1 | 7 | -11 | 0 | 0
COc1ccc2c(CNCCc3ccccc3)c(C(=O)O)n(Cc3ccc(F)cc3Cl)c2c1 | 30* | 21 | -10 | -7
Cc1cccc(NC(=O)C2CCCN(S(=O)(=O)N3CCCCCC3)C2)c1C (stereo not drawn) | 25 | 9 | 20 | 13
O=C(NCc1ccc2c(c1)OCO2)c1cc(-c2ccc3c(c2)OCCO3)on1 | -27 | 1 | 5 | -6
COc1cnc(CSc2ccccc2)cc1OCC(=O)Nc1ccccc1F | 25 | -3 | 36* | -2
CC(C)n1ncc2c(C(=O)NCCc3ccc(F)cc3)cc(C3CC3)nc21 | -24 | 42* | 0 | -6
COc1cc(C2CC(=O)Nc3nc(C)[nH]c(=O)c32)ccc1OCc1ccccc1 (stereo not drawn) | -102 | 0 | 28 | -5
CCc1ccc(-c2nc(SCC(=O)c3c(N)n(C4CC4)c(=O)[nH]c3=O)n[nH]2)cc1 | -242 | -59 | 44* | -46
Cc1ccc(CNC(=O)c2nc(-c3ccncc3)no2)cc1 | -5 | -7 | 0 | 0
Cc1cc(C)cc(-n2cnc3cc(C(=O)NCCC4=CCCCC4)ccc32)c1 | 15 | 63* | 0 | 4
O=C(N[C@H]1[C@H](O)[C@H](O)C[C@@H]1C1CCCCC1)C1CC1 | 49* | 16 | 21 | 18
CN(Cc1ccccc1Cl)C(=O)c1cccc(S(=O)(=O)N2CCc3ccccc32)c1 | 22 | 13 | -8 | 13
CCOc1ccccc1NC(=O)c1cc(-c2ccncc2)n[nH]1 | . | . | -21 | -7
CC(C)(C)CC(=O)N1CCCC(Cc2cnc(-c3ncc[nH]3)cn2)C1 (stereo not drawn) | -4 | -4 | -6 | -7
O=C(Nc1ccc(F)c(Cl)c1)c1ccc(N2CCCC2)nn1 | -9 | -9 | -17 | -4
COc1ccc(C(=O)Nc2c(C(=O)N3CCN(C)CC3)oc3ccccc23)cc1 | -5 | -5 | 0 | -7
Oc1ccc(Br)cc1CNc1ccc(F)cc1 | 19 | 60* | 53* | 8
O=C(Cn1cc(S(=O)(=O)N2CCCCC2)ccc1=O)Nc1ccccc1 | 8 | 12 | 25 | 1
Cc1cc(O)c2c3c(c(O)c4c(c13)O[C@@H](C)C4(C)C)C(=O)C2=O | 0 | 31* | 83* | 10
O=C(Nc1ccccc1C(F)(F)F)N1CCCC(CN2CCc3ccccc3C2)C1 (stereo not drawn) | 6 | 6 | 3 | 0
CC[C@@H](C(=O)[C@@H](C)[C@@H](O)[C@H](C)CCc1ccc(C)c(O)c1C(=O)O)[C@@H]1O[C@](CC)([C@H]2CC[C@](O)(CC)[C@H](C)O2)C[C@@H]1C | 60* | 29 | 56* | 13
N#Cc1cc2c(nc1SCC(=O)Nc1ccc(F)cc1)CCCC2=O | -26 | 0 | 2 | -3
CCOC(=O)CSc1nc(=O)n2ccc(C)cc2n1 | . | . | 10 | 13
O=c1[nH]c(C2CCN(S(=O)(=O)c3ccc(S(=O)(=O)NC4CC4)cc3)CC2)nc2c1nnn2Cc1cccc(F)c1 | -30 | 11 | 11 | -7
Cc1cc(-c2cnc(N3CCSCC3)nc2-c2ccoc2)on1 | -3 | 41* | 7 | 4
SMILES | USP30 block | USP28 inh | USP17 inh | OTUD3 inh
COc1cccc(C(=O)N2CCc3nc(CNC(=O)C4CCC4)n(C)c3C2)c1 | 13 | 9 | 24 | 6
Cc1nc(Nc2ncccn2)cc(C2CCCN2C(=O)c2ccccc2)n1 (stereo not drawn) | 26 | 11 | 20 | 12
COc1ccc(C(NS(=O)(=O)c2ccc(S(=O)(=O)N3CCOCC3)cc2)c2ccccc2)cc1 (stereo not drawn) | 36* | 12 | 9 | 9
COc1cc2c(cc1OC)CN(c1ncnc3sccc13)CC2 | . | . | -62 | 2
CCCC(=O)c1c(-c2ccccc2)c2c3n(c(-c4ccc(Cl)cc4)cn13)CCCC2 | -337 | -84 | -71 | -64
Cc1cc(O)c(Oc2cc(C)cc(O)c2O)c(O)c1 | 31* | 47* | 47* | 34*
CN1CCC2(CN(Cc3cccnc3)CC23CCN(C(=O)c2ccccc2)CC3)C1=O (stereo not drawn) | -32 | 0 | -1 | -7
NC(=O)C1(N2CCCCC2)CCN(CC(=O)Nc2cc(Cl)ccc2Cl)CC1 | 30* | 6 | 12 | 20
Cc1nc(Nc2ncccn2)cc(C2CCCN2)n1 (stereo not drawn) | 16 | 30* | 4 | 4
Cc1cc(N2CCNC(=O)CC2c2ccccc2)n2ncnc2n1 (stereo not drawn) | -19 | -13 | -2 | -7
CC(=O)c1ccc(N2CCN(S(=O)(=O)c3cc4c(cc3C)NC(=O)CO4)CC2)cc1 | -21 | 32* | 15 | 14
CC1=C(c2ccc(C)c(C)c2)S(=O)(=O)NC1=NCC(=O)NCCCc1ccccc1 | 30 | 4 | 51* | -3
Cc1c(NC(=O)COc2ccc(C3CCCCC3)cc2)cccc1-c1nc2ncccc2o1 | 22 | 7 | 43* | 29
CC(OC(=O)c1cc(=O)[nH]c2ccccc12)C(=O)Nc1ccc(F)cc1Cl (stereo not drawn) | 12 | 19 | 45* | 8
O=C(N[C@H]1[C@H](O)[C@H](O)C[C@@H]1C1CCCCC1)c1cncnc1 | -34 | 11 | -30 | 7
Cc1cn2nc(N3CCC(C4CCCCCN4C(=O)C4CCOCC4)CC3)sc2n1 (stereo not drawn) | 19 | 2 | 16 | 7
Cc1cccc2c1NC(=O)[C@]21N2CCC[C@H]2[C@@H](C(=O)c2ccc3c(c2)OCO3)[C@]12C(=O)Nc1ccccc12 | -31 | -15 | -24 | -13
COC(=O)CNC(=O)c1cnc(Nc2ccccc2OC)c2ccccc12 | -15 | 9 | 31* | 1
CCc1nc2c(c(=O)c3ccccc3n2C)c(=O)n1-c1ccc(C)cc1 | . | . | 49* | 1
Cc1cc(C)n2nc(C(=O)NCc3ccc(Cl)cc3)nc2n1 | 18 | -7 | 2 | -5
Cc1c(O)c(O)c2c(c1O)COC2 | -108 | 1 | 39* | -16
CNC(=O)CC1NC(=O)c2csc(n2)-c2ccc(-c3nc(C4=NC(C(=O)N5CCCC5C(N)=O)CO4)cs3)nc2-c2csc(n2)-c2csc(n2)C(C(O)c2ccccc2)NC(=O)CNC(=O)c2nc(sc2COC)C(C(C)C)NC(=O)c2nc1sc2C (stereo not drawn) | 6 | 42* | 75* | -5
COc1ccc(CN2CCCC23CCCN(C(=O)CCc2cccnc2)C3)cc1F (stereo not drawn) | 96* | 93* | 41* | 44*
COc1cccc(-c2noc3ncnc(N4CCOCC4)c23)c1 | 5 | 0 | -3 | 2
O=C(Nc1nc2c(s1)CCCC2)c1cccc(Cl)c1Cl | -2 | 38* | 16 | 8
CCc1nc(Sc2ccc3ccccc3c2)c2oc3ccccc3c2n1 | 52* | 5 | 51* | 12
O=C(COC(=O)C(Cc1ccccc1)NC(=O)c1ccccc1)NCc1ccc2c(c1)OCO2 (stereo not drawn) | 10 | 2 | 47* | -1
COc1ccc(-n2nnc(C(=O)Nc3ccccc3)c2N)cc1 | 14 | 12 | 51* | 5
